{"source": "the antibiotic and cytotoxicity screens of Wong et al. (2023)", "note": "In all, about 39,000 compounds went through this assay and about 3,300 (8.5%) were called active. The entries come from a sample that favours actives as a whole.", "data": [{"tested_on": "HepG2", "assay": "cytotoxicity call (relative viability < 0.9)", "settings": "10 µM", "values": [{"smiles": "COc1ccc(CN(C)C[C@@H]2OCCCC[C@H](C)Oc3ccc(NS(=O)(=O)c4ccc(C)cc4)cc3C(=O)N([C@H](C)CO)C[C@H]2C)cc1", "cytotoxicity call": "inactive"}, {"smiles": "CO[C@H]1O[C@H](CO)[C@@H](OC(=O)Nc2ccccc2-c2ccccc2)[C@H](OC(=O)Nc2ccccc2)[C@@H]1OC(=O)Nc1ccccc1", "cytotoxicity call": "active"}, {"smiles": "C[C@@H]1CN([C@H](C)CO)S(=O)(=O)c2ccc(C#Cc3cccnc3)cc2O[C@@H]1CN(C)C(=O)CN(C)C", "cytotoxicity call": "inactive"}, {"smiles": "CC(C)NC(=O)Nc1ccc2c(c1)C(=O)N([C@H](C)CO)C[C@@H](C)[C@H](CN(C)Cc1ccc(C(F)(F)F)cc1)OCCCC[C@H](C)O2", "cytotoxicity call": "active"}, {"smiles": "C[C@@H]1CN([C@H](C)CO)C(=O)Cc2cc(NC(=O)Nc3ccc(C(F)(F)F)cc3)ccc2O[C@@H]1CN(C)Cc1ccc2c(c1)OCO2", "cytotoxicity call": "active"}, {"smiles": "C#CCSC1=N[C@@]2(COCc3ccc(OC)cc3)Oc3ccccc3[C@H]([C@H]2CO[Si](C)(C)C(C)(C)C)N1C(=O)c1ccccc1", "cytotoxicity call": "inactive"}, {"smiles": "COc1ccc(NC(=O)Nc2ccc3c(c2)CC(=O)N([C@H](C)CO)C[C@H](C)[C@@H](CN(C)Cc2ccc(-c4ccccc4)cc2)O3)cc1", "cytotoxicity call": "inactive"}, {"smiles": "COc1ccccc1CNC(=O)C[C@H]1C[C@H]2c3cc(NC(=O)C4CCOCC4)ccc3O[C@H]2[C@H](CO)O1", "cytotoxicity call": "inactive"}, {"smiles": "C[C@H]1CN([C@@H](C)CO)C(=O)c2cc(NC(=O)Nc3cccc4ccccc34)ccc2O[C@@H]1CN(C)Cc1ccc(C(=O)Nc2ccccc2N)cc1", "cytotoxicity call": "inactive"}, {"smiles": "O=C(C[C@@H]1C[C@@H]2c3cc(NC(=O)c4ccc5c(c4)OCO5)ccc3O[C@@H]2[C@H](CO)O1)NCc1ccc(Oc2ccccc2)cc1", "cytotoxicity call": "active"}, {"smiles": "C[C@H](CO)N1C[C@H](C)[C@H](CN(C)CC2CCCCC2)OCCCC[C@H](C)Oc2ccc(NS(=O)(=O)c3ccc(F)cc3)cc2C1=O", "cytotoxicity call": "active"}, {"smiles": "C[C@H](CO)N1C[C@H](C)[C@@H](CN(C)S(C)(=O)=O)OCCCC[C@H](C)Oc2ccc(NS(C)(=O)=O)cc2C1=O", "cytotoxicity call": "inactive"}, {"smiles": "C[C@@H]1CN([C@@H](C)CO)C(=O)c2cc(NC(=O)Nc3ccc(C(F)(F)F)cc3)ccc2O[C@@H](C)CCCCO[C@H]1CN(C)C(=O)c1ccccc1", "cytotoxicity call": "inactive"}, {"smiles": "CCCN1CCC2(CC1)NC(=O)N(CC(=O)N1CCN(C(=O)OCC)CC1)C2=O", "cytotoxicity call": "inactive"}, {"smiles": "COC(=O)CSc1cc(C)nc(N)n1", "cytotoxicity call": "inactive"}, {"smiles": "CON=C(C(=O)NC1C(=O)N2C(C(=O)O)=C(CSC(=O)c3ccco3)CSC12)c1csc(N)n1.Cl", "note": "(stereo unspecified)", "cytotoxicity call": "inactive"}, {"smiles": "Cc1cc2n(n1)CCN(C(=O)[C@H]1CC[C@@H](N)C1)C2", "cytotoxicity call": "inactive"}, {"smiles": "C[C@@H]1CN([C@@H](C)CO)C(=O)c2cccc(NC(=O)C3CCOCC3)c2O[C@H]1CN(C)C(=O)Nc1ccc2c(c1)OCO2", "cytotoxicity call": "inactive"}, {"smiles": "CCc1ccc(/C=C2\\SC(=O)N(CCCCCCNC(=O)c3ccccc3Nc3ccc([N+](=O)[O-])c4nonc34)C2=O)cc1", "cytotoxicity call": "active"}, {"smiles": "Cc1noc(C)c1NC(=O)Nc1ccc2c(c1)C(=O)N([C@H](C)CO)C[C@H](C)[C@H](CN(C)Cc1ccc(C(=O)O)cc1)OCCCC[C@@H](C)O2", "cytotoxicity call": "inactive"}, {"smiles": "CN1C(=O)c2cc(NC(=O)c3ccc(F)c(F)c3)ccc2OC[C@@H]2O[C@@H](CC(=O)N3CCOCC3)CC[C@H]21", "cytotoxicity call": "inactive"}, {"smiles": "CCOC(=O)CSc1nc(=O)cn[nH]1", "cytotoxicity call": "inactive"}, {"smiles": "Cc1noc(C)c1S(=O)(=O)Nc1cccc2c1O[C@@H](CN(C)S(=O)(=O)c1ccccc1)[C@@H](C)CN([C@@H](C)CO)C2=O", "cytotoxicity call": "inactive"}, {"smiles": "COc1ccc(CN(C)C[C@H]2Oc3c(NC(=O)c4ccc(-c5nccs5)cc4)cccc3C(=O)N([C@@H](C)CO)C[C@@H]2C)cc1", "cytotoxicity call": "inactive"}, {"smiles": "C[C@@H]1CN([C@@H](C)CO)C(=O)c2cc(NS(=O)(=O)c3cn(C)cn3)ccc2O[C@@H]1CN(C)C(=O)NC1CCCCC1", "cytotoxicity call": "inactive"}, {"smiles": "CCOC(=O)N[C@H]1CCS(=O)(=O)C1", "cytotoxicity call": "inactive"}, {"smiles": "COc1ccc(C(=O)Nc2cccc(CN3C(=O)[C@]4(O[C@H](CC(=O)N5CCC[C@H]5CO)[C@@H]([Si](C)(C)c5ccc(OC)cc5)[C@@H]4C)c4ccccc43)c2)cc1", "cytotoxicity call": "inactive"}, {"smiles": "COc1ccc(NC(=O)Nc2ccc3c(c2)C(=O)N([C@@H](C)CO)C[C@H](C)[C@@H](CN(C)C(=O)C2CCCCC2)OCCCC[C@@H](C)O3)cc1", "cytotoxicity call": "inactive"}, {"smiles": "C[C@@H]1CCCCO[C@@H](CN(C)CC2CC2)[C@@H](C)CN([C@H](C)CO)C(=O)c2cc(NC(=O)Nc3cccc4ccccc34)ccc2O1", "cytotoxicity call": "inactive"}, {"smiles": "CC(C)NC(=O)Nc1ccc2c(c1)CC(=O)N([C@H](C)CO)C[C@H](C)[C@@H](CN(C)S(=O)(=O)c1ccccc1)O2", "cytotoxicity call": "inactive"}, {"smiles": "CC(C)(C)NC(=O)[C@@H]1C[C@@H]2CCCC[C@@H]2CN1C[C@@H](O)[C@H](Cc1ccccc1)NC(=O)[C@H](CC(N)=O)NC(=O)c1ccc2ccccc2n1", "cytotoxicity call": "inactive"}, {"smiles": "CN(C)CC(=O)N[C@H]1CC[C@@H](CC(=O)NCCN2CCCCC2)O[C@@H]1CO", "cytotoxicity call": "inactive"}, {"smiles": "CNc1ccc(-c2nc(N3CCOCC3)c3sc(CN(C)c4ncc(C(=O)NO)cn4)cc3n2)cn1", "cytotoxicity call": "active"}, {"smiles": "O=C(CCCCCNC(=O)OCc1ccc(CO[C@H]2C[C@@H](c3coc4ccccc4c3=O)C=C(C(=O)N3CCN(Cc4ccccc4)CC3)O2)cc1)NO", "cytotoxicity call": "inactive"}, {"smiles": "Cc1ccc2c(=O)c3ccccc3n(CCCN)c2c1C", "cytotoxicity call": "active"}, {"smiles": "O=C(Nc1cccnc1)c1nc2ncccn2n1", "cytotoxicity call": "inactive"}, {"smiles": "C[C@@H](NC(=O)C[C@@H]1C=C[C@H](NC(=O)CN2CCOCC2)[C@H](CO)O1)c1ccccc1", "cytotoxicity call": "inactive"}, {"smiles": "C[C@H]1CN([C@@H](C)CO)C(=O)CCCn2nncc2CO[C@H]1CN(C)C(=O)Nc1ccc(C(F)(F)F)cc1", "cytotoxicity call": "inactive"}, {"smiles": "Cc1noc(C)c1NC(=O)Nc1ccc2c(c1)C(=O)N([C@@H](C)CO)C[C@@H](C)[C@@H](CN(C)Cc1ccc(C(F)(F)F)cc1)O2", "cytotoxicity call": "inactive"}, {"smiles": "CN(C)Cc1ccc(O)c(CN(C)C)n1", "cytotoxicity call": "inactive"}, {"smiles": "CC(C)NC(=O)N(C)C[C@@H]1OCCCC[C@H](C)Oc2ccc(NC(=O)Nc3cccc4ccccc34)cc2C(=O)N([C@@H](C)CO)C[C@H]1C", "cytotoxicity call": "inactive"}, {"smiles": "C[C@@H]1CN([C@@H](C)CO)C(=O)c2cc(NC(=O)Cc3cn(C)c4ccccc34)ccc2O[C@@H]1CN(C)C(=O)Nc1cccc2ccccc12", "cytotoxicity call": "active"}, {"smiles": "C[C@@H]1CN([C@@H](C)CO)C(=O)c2cc(NC(=O)Nc3ccc(F)cc3)ccc2O[C@@H]1CN(C)Cc1ccc(-c2ccccc2)cc1", "cytotoxicity call": "active"}, {"smiles": "COC(=O)[C@@H](Cc1ccc(-n2cc(C(=O)NO)nn2)cc1)N1CC2=CC(=O)[C@@H](C3CC3)[C@@H]2[C@H]1[C@H](O)Cc1ccccc1", "cytotoxicity call": "inactive"}, {"smiles": "C[C@@H]1CN([C@@H](C)CO)C(=O)c2cccc(NC(=O)c3nc4ccccc4s3)c2O[C@H]1CN(C)C(=O)Nc1ccc(F)cc1", "cytotoxicity call": "inactive"}, {"smiles": "CC(NCCc1ccc(O)cc1)C(O)c1ccc(O)cc1.Cl", "note": "(stereo unspecified)", "cytotoxicity call": "inactive"}, {"smiles": "C[C@H](CO)N1C[C@H](C)[C@H](CN(C)Cc2ccc(Oc3ccccc3)cc2)Oc2cc(Br)ccc2S1(=O)=O", "cytotoxicity call": "inactive"}, {"smiles": "C#CCN1C(=O)N(C(=O)c2ccccc2)[C@@]2(COCc3ccc(OC)cc3)Oc3ccccc3[C@@H]1[C@H]2CO[Si](C)(C)C(C)(C)C", "cytotoxicity call": "inactive"}, {"smiles": "CCCNC(=O)C[C@H]1CC[C@@H]2[C@H](COc3ccc(NC(=O)c4ccc5c(c4)OCO5)cc3C(=O)N2C)O1", "cytotoxicity call": "inactive"}, {"smiles": "COc1ccc(NC(=O)Nc2ccc3c(c2)CC(=O)N([C@H](C)CO)C[C@@H](C)[C@@H](CN(C)Cc2ccc(-c4ccccc4)cc2)O3)cc1", "cytotoxicity call": "active"}, {"smiles": "Cc1ccc(S[C@]2(C(=O)NC(C)C)CC(=O)N(Cc3ccccc3C(F)(F)F)[C@@H]2c2ccc(CO)cc2I)cc1", "cytotoxicity call": "inactive"}, {"smiles": "C[C@H]1CCCCO[C@H](CN(C)S(=O)(=O)c2ccc(Cl)cc2)[C@@H](C)CN([C@@H](C)CO)C(=O)c2cc(NC(=O)Nc3cccc4ccccc34)ccc2O1", "cytotoxicity call": "inactive"}, {"smiles": "C[C@@H]1CCCCO[C@H](CN(C)Cc2ccc(C(F)(F)F)cc2)[C@@H](C)CN([C@@H](C)CO)C(=O)c2cc(NC(=O)Nc3ccccc3)ccc2O1", "cytotoxicity call": "active"}, {"smiles": "C[C@@H]1CN([C@H](C)CO)C(=O)c2cc(NC(=O)Nc3cccc4ccccc34)ccc2O[C@@H](C)CCCCO[C@@H]1CN(C)C(=O)NC1CCCCC1", "cytotoxicity call": "inactive"}, {"smiles": "COc1cccc(C(=O)Nc2ccc3c(c2)C(=O)N(C)[C@H]2CC[C@@H](CC(=O)NCCCN4CCOCC4)O[C@@H]2CO3)c1", "cytotoxicity call": "inactive"}, {"smiles": "C[C@H]1CN([C@@H](C)CO)C(=O)c2cc(NC(=O)Cc3cn(C)c4ccccc34)ccc2O[C@H]1CN(C)Cc1ccc(-c2ccccc2)cc1", "cytotoxicity call": "inactive"}, {"smiles": "COCC#Cc1cnc2c(c1)C(=O)N([C@@H](C)CO)C[C@@H](C)[C@H](CN(C)C(=O)c1ccc3c(c1)OCO3)O2", "cytotoxicity call": "inactive"}, {"smiles": "C[C@@H]1CN([C@@H](C)CO)C(=O)c2cc(NS(=O)(=O)c3ccc(F)cc3)ccc2O[C@@H](C)CCCCO[C@H]1CN(C)C(=O)Nc1ccccc1", "cytotoxicity call": "inactive"}, {"smiles": "C[C@H]1CN([C@@H](C)CO)C(=O)Cc2cc(NC(=O)Nc3ccc(C(F)(F)F)cc3)ccc2O[C@@H]1CN(C)C(=O)NC1CCCCC1", "cytotoxicity call": "inactive"}, {"smiles": "Cc1noc(C)c1NC(=O)Nc1ccc2c(c1)C(=O)N([C@H](C)CO)C[C@H](C)[C@@H](CN(C)S(=O)(=O)c1ccccc1)OCCCC[C@@H](C)O2", "cytotoxicity call": "inactive"}, {"smiles": "C[C@@H]1CN([C@@H](C)CO)C(=O)c2cccc(NC(=O)Nc3ccc(F)cc3)c2O[C@H]1CN(C)CC1CCCCC1", "cytotoxicity call": "inactive"}]}]}
